For one compound, Potency results are on record in PubChem BioAssay AID1970 (National Center for Advancing Translational Sciences (NCATS), 2009).

The structures appear in SMILES notation. Records with an inconclusive call do not appear. Calls of active or inactive are those of the source. Calls follow the shape of the dose curve; as a rule, active = well fitted inhibition curve with a large enough effect; inconclusive = small, poorly fitted or top-dose-only effect; inactive = flat fitted curve, though single readings scatter.

The target of the test is Dual specificity protein kinase CLK4 (Homo sapiens) (UniProt Q9HAZ1). As to the kind of experiment: Confirmation Assay for Inhibitors of CDC-like Kinase 4 (Kinase-Glo Assay). As to conditions: recombinant Clk4, Kinase-Glo ATP depletion luminescence. The method, then:
NIH Molecular Libraries Probe Production Centers Network [MLPCN] NIH Chemical Genomics Center [NCGC] MLPCN Grant: 1R03MH084827-01 Assay Submitter (PI): Tom Misteli NCGC Assay Overview: Clk4 (Invitrogen, cat# PV3839) was assayed using ATP and the RS repeat peptide (AnaSpec cat # 61722) as substrates. Following the Clk4 reaction, the remaining ATP levels were detected using Promega Kinase-Glo technology wherein the remaining ATP from the kinase reaction is detected using Ultra-Glo luciferase and D-luciferin which generates a bioluminescence signal from the ATP.
NCGC Assay Protocol Summary: Two uL/well of substrate-buffer solution (100 uM RS peptide, 1 uM ATP, 25 mM Tris pH7.5, 10 mM MgCl2, 0.5 mM EGTA, 2.5 mM DTT, 0.01% Triton X-100 final concentration) was dispensed into 1536-well, assay plates (Greiner, solid white medium-binding plates) with Aurora Discovery BioRAPTR Flying Reagent Dispenser (FRD; Beckton-Dickenson). Using a Kalypsys pin tool equipped with a 1536-pin tool, 23 nL of compound solution was transferred to the assay plate. […] Luminescence was detected with the ViewLux plate reader (Perkin Elmer, Waltham, MA) after 5 min incubation using a 5 second exposure time and 2x binning.
For orientation: In Kinase-Glo more light means more ATP remaining.

Dual specificity protein kinase CLK4 (Homo sapiens), sequence (Q9HAZ1 whole entry, looked up): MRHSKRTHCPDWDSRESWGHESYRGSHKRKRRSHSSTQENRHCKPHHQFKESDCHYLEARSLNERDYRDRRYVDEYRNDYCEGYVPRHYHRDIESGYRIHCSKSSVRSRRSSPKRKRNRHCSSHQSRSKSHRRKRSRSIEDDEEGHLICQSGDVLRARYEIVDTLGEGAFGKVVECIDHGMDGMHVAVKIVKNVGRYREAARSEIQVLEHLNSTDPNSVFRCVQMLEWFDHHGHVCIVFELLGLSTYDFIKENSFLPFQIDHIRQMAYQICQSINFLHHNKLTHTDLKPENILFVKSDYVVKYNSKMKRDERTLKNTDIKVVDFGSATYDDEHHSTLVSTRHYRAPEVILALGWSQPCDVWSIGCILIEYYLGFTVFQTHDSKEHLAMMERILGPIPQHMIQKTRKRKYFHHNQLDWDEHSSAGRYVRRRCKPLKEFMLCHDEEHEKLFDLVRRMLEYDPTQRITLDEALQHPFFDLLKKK

Turning to `COc1ccc2c(c1)[nH]c1c(C)nccc12`, the Potency was 67.1 nM (active).
